Data from PubChem BioAssay (NCATS).
Values without a mark were called inactive. Inconclusive results are not listed. Entries that show only a call come without a potency. Calls of active or inactive are those of the source. Unless noted, calls follow the shape of the dose curve; as a rule, active = well fitted curve in the direction sought with a large enough effect; inconclusive = small, poorly fitted or top-dose-only effect, or another doubt; inactive = no such curve, though single readings can be large; an effect the other way counts as inactive or inconclusive.

What was measured:
[1] = AP1 Signaling Pathway (AID 357; active = well fitted curve in either direction with a large enough effect, not every such curve was filed as active;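 also: ME-180 reporter cells stimulated with EGF at its EC50 level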); conditions: ME-180 AP-1-bla reporter, EGF-induced, beta-lactamase ratio, 5 h; at 7.69 µM (top of the series) unless noted
Method in brief: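 Read-out was the 460nm/530nm emission ratio (excitation 405nm) after CCF4 loading for 2.5 hours at room temperature. Cells carried an AP-1-driven beta-lactamase reporter, were stimulated with EC50 EGF plus compound for 5 hours, and AC50 values came from titrations.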

[2] = target: Cytochrome P450 1A2 (Homo sapiens) (UniProt P05177); assay: p450-cyp1a2 (AID 410; calls by dose curve; also: potency is read from the fitted curve at half-maximal effect)
Method in brief: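 Luminescent demethylation readout: Luciferin-ME (100uM, equal to Km) turned over by 20nM CYP1A2 for 60 min at room temperature after NADPH regeneration addition, following 10 min compound preincubation. Normalization used 57 uM furafylline as full inhibition.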

[3] = NFAT Signaling Pathway (AID 444; active = well fitted curve in either direction with a large enough effect, not every such curve was filed as active;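 also: carbachol stimulus at about its EC50 of 1 µM final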); conditions: Jurkat NFAT-bla M1, carbachol, beta-lactamase ratio, 5 h; at 7.69 µM (top of the series) unless noted
Method in brief: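 Jurkat cells carrying an NFAT-driven β-lactamase reporter and co-transfected muscarinic M1 receptor were treated with compound plus carbachol (1 uM final, an EC50 level) for 5 h at 37 °C. CCF4 loading followed for 1 h at RT; 460/530 nm ratio gave %activity.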

[4] = Stat Signaling Pathway (AID 446; active = well fitted curve in either direction with a large enough effect, not every such curve was filed as active;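 also: ME-180 cervical cancer cells given 40 pM IL-6 alongside compound; SIE-controlled beta-lactamase reporter measured as 460/530 nm FRET emission ratio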); conditions: ME-180 (cervical carcinoma) SIE beta-lactamase reporter, IL-6 stimulated, 5 h; at 7.69 µM (top of the series) unless noted
Method in brief: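 Normalization used AC90 stimulation (300 pM IL-6) and AC90 inhibition (125 nM pan-JAK inhibitor at 40 pM IL-6). The underlying signal is SIE-driven beta-lactamase in ME-180 cells after 5 h IL-6 exposure with compound.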

[5] = target: Glucocorticoid receptor (Homo sapiens) (UniProt P04150); assay: GR-EFC Redistribution (AID 451; calls by dose curve; also: potency is read from the fitted curve at half-maximal effect); conditions: CHO-K1 GR-EFC translocation, beta-gal luminescence, 2 h
Method in brief: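 CHO-K1 cells stably expressing nuclear-localized β-gal enzyme acceptor and GR fused C-terminally to the enzyme donor fragment; ligand-driven nuclear translocation restores β-gal by complementation. Compounds titrated up to 46 uM final, 2 h at 37 °C; luminescence read.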

[6] = target: Mitogen-activated protein kinase 10 (Mus musculus) (UniProt Q61831); assay: JNK3 AlphaScreen Assay (AID 530; active = well fitted curve in either direction with a large enough effect, not every such curve was filed as active;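 also: kinase came from lysate of stimulated human HepG2 cells; signal reports phosphorylation of biotinylated GST-cJun 1-79 at Ser73 with 10 µM ATP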)
Method in brief: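 Phosphorylation of biotinylated GST-cJun(1-79) at Ser73 is measured by AlphaScreen proximity luminescence. Enzyme is JNK3 in HepG2 lysates activated with interleukin-1beta and tumor necrosis factor alpha; ATP is 10 uM final.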

[7] = target: 3',5'-cyclic-AMP phosphodiesterase 4B (Homo sapiens) (UniProt Q07343); assay: qHTS Assay for Inhibitors of PDE-IV (AID 607; active = well fitted activation curve with a large enough effect in the main read-out, with a control signal flat, not every such curve was filed as active)
Method in brief: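 HEK293 ACTOne cells with CNG channel (1000/well), endogenous PDE4; membrane potential dye, compounds up to 22.9 uM final. Fluorescence Ex 535/Em 590; RO 20-1724 (100 uM final) as reference.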

[8] = target: Cytochrome P450 2D6 (Homo sapiens) (UniProt P10635); assay: qHTS Assay for Inhibitors and Substrates of Cytochrome P450 2D6 (AID 891); also: nearly all actives have a fitted effect of over 60% in size; also: potency is read from the fitted curve at half-maximal effect;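 as to activity change, negative = inhibition: luciferin methyl ether substrate demethylated by CYP2D6 with NADPH regeneration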
Method in brief: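 Luminescent read-out of luciferin formed by 5 nM human CYP2D6 demethylating 30 uM Luciferin-ME EGE (Km level) over 60 min at room temperature after NADPH regeneration addition. Data normalized to full inhibition by 1.43 uM quinidine.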

[9] = target: Cytochrome P450 2C19 (Homo sapiens) (UniProt P33261); assay: qHTS Assay for Inhibitors and Substrates of Cytochrome P450 2C19 (AID 899); also: nearly all actives have a fitted effect of over 60% in size; also: potency is read from the fitted curve at half-maximal effect
Method in brief: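 In 50mM KPO4, the reaction held 5nM enzyme and KM-level (10uM) Luciferin-H EGE; it ran 60 min at 37C after NADPH regeneration and a 10 min compound preincubation. Luminescence values were scaled to 57uM ketoconazole as complete inhibition.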

[10] = target: Glucocorticoid receptor (Homo sapiens) (UniProt P04150); assay: GR-GFP Redistribution (AID 450;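 active = compounds whose dose series gives a full or clear partial fitted curve of increased nuclear translocation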; also: potency is read from the fitted curve at half-maximal effect); conditions: U2OS GR-GFP nuclear translocation, laser cytometry, 2 h
[11] = target: Guanine nucleotide-binding protein G(i) subunit alpha-1 (Homo sapiens) (UniProt P63096); assay: qHTS Assay for Inhibitors of RGS12 GoLoco Motif Activity (Green Fluorophore) (AID 879);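 also: negative values mean loss of peptide binding seen as reduced polarization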
Method in brief: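 A drop in FITC polarization marked displacement of the FITC-tagged RGS12 GoLoco peptide (10 nM) from Gαi1 (50 nM). Compounds were incubated 10 min at room temperature in Tris pH 7.5 buffer containing 150 mM NaCl, 0.1 mM GDP and 0.05% NP40; unlabeled peptide titration served as control.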

[12] = target: Cytochrome P450 3A4 (Homo sapiens) (UniProt P08684); assay: qHTS Assay for Activators of Cytochrome P450 3A4 (AID 885); also: nearly all actives have a fitted effect of over 65% in size
Method in brief: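 Human CYP3A4 dealkylates Luciferin-PPXE to luciferin, which luciferase detection converts to light. Substrate was at its KM (25uM), buffer 200mM KPO4, reaction 60 min at RT.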

[13] = qHTS Assay for Identification of Small Molecule Agonists for Thrombopoietin (TPO) Signaling Pathway (AID 917)
Method in brief: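 Quantitative HTS for pathway activators: compounds were pin-transferred onto IL-3-starved Ba/F3 cells expressing human TPO receptor, TPO was added at its EC50 (26 pM final), and after 24 hrs at 37 C reporter luciferase was measured.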

[14] = target: Muscarinic acetylcholine receptor M1 (Rattus norvegicus) (UniProt P08482); assay: qHTS Assay for Antagonists of Acetylcholine Muscarinic M1 Receptor: Kinetic Measurement of Intracellular Calcium Response (AID 943);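 also: Fluo-4 calcium signal as peak divided by basal fluorescence over 4 min; nearly all actives have a fitted effect of over 75% in size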
Method in brief: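 Antagonism measured as reduction of carbachol-evoked (EC80, 100 nM final) calcium flux in rat M1-CHO cells after 10 min compound exposure. Fluo-4 signal read kinetically; ratio of maximal to basal fluorescence.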

[15] = target: Pyruvate kinase (Leishmania mexicana) (UniProt Q27686); assay: qHTS Validation Assay for Inhibitors of Leishmania Mexicana Pyruvate Kinase (AID 945)
Method in brief: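 Compounds are tested as eight-point concentration series. Reactions contain 0.2 nM LmPYK E451W, 0.5 mM PEP, 0.1 mM ADP, 7 mM MgCl2 and 50 mM KCl at pH 7.2, run 1 h at room temperature, then read by PKLight luminescence.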

[16] = target: Pyruvate kinase PKM (Homo sapiens) (UniProt P14618); assay: qHTS Assay for Activators of Human Muscle Pyruvate Kinase (AID 954; active = well fitted curve in the direction sought with a large enough effect, not every such curve was filed as active)
Method in brief: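 Compound pinned into substrate mix (0.5 mM PEP, 0.1 mM ADP), then 0.1 nM PKM2 added; 1 h, RT. Stop/detection luciferase reagent added, luminescence read. Normalized to no-inhibition and no-enzyme or reference-inhibitor controls.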

[17] = target: Alpha-galactosidase A (Homo sapiens) (UniProt P06280); assay: Counterscreen for Glucocerebrosidase Inhibitors: qHTS Assay for Human alpha-Galactosidase at pH 4.5 (AID 992)
Method in brief: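 Steps: enzyme (2 nM final), then compound across 0.7 nM to 77 uM, then 80 uM fluorogenic galactopyranoside substrate; incubate 20 min at room temperature; quench at pH 10; measure fluorescence at 365/440 nm.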

[18] = target: alpha-glucosidase (Oryza sativa, rice) (UniProt Q653V4); assay: Counterscreen for Glucocerebrosidase Inhibitors: qHTS Assay for Rice alpha-Glucosidase at pH 5.0 (AID 997)
Method in brief: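 Endpoint fluorogenic assay at pH 5.0: compounds (0.7 nM to 77 uM) titrated against 4 nM rice enzyme and 400 uM 4-MU-alpha-glucoside for 20 min at room temperature; NaOH/glycine stop, read ex 365/em 440 nm, Hill-fitted AC50.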

[19] = target: Muscarinic acetylcholine receptor M1 (Rattus norvegicus) (UniProt P08482); assay: qHTS Assay for Antagonists of Acetylcholine Muscarinic M1 Receptor: Measurement of IP-One Response (AID 944); also: nearly all actives have a fitted effect of over 75% in size
Method in brief: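 IP1 accumulation measured via TR-FRET between d2-IP1 and Eu-cryptate anti-IP1 antibody after carbachol (200 nM, EC80) stimulation for 30 min; rat M1-transfected CHO cells received compound 10 min before agonist.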

[20] = qHTS Assay for Identification of Small Molecule Antagonists for NFkB Signaling Pathway (AID 895; active = well fitted inhibition curve with a large enough effect in the signal ratio, with a control signal flat, not every such curve was filed as active; the % refers to the signal ratio)
Method in brief: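 NFkB-bla ME-180 cervical carcinoma cells with beta-lactamase reporter under NFkB response element; compounds added, then TNF alpha at 10 pM final (EC50), 5 h at 37 C. LiveBLAzer substrate 2 h, room temperature; emission 460/530 nm at 405 nm excitation.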

Cytochrome P450 2C19 (Homo sapiens), sequence (P33261 whole entry, looked up): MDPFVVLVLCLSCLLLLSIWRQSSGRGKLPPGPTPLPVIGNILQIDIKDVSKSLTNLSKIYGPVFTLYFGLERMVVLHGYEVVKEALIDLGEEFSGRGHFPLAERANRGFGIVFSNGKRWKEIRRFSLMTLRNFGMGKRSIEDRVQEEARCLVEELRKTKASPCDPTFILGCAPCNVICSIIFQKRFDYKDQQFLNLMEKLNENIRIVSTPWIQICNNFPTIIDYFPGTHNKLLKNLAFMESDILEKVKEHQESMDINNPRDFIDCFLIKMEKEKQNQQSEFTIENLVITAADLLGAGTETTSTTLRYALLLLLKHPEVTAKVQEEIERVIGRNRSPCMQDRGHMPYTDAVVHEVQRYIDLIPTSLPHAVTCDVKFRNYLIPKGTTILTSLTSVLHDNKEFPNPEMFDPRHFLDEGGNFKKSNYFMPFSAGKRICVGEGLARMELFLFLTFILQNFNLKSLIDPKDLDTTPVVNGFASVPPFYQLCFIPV
Pyruvate kinase (Leishmania mexicana), sequence (Q27686 2-499 E452W): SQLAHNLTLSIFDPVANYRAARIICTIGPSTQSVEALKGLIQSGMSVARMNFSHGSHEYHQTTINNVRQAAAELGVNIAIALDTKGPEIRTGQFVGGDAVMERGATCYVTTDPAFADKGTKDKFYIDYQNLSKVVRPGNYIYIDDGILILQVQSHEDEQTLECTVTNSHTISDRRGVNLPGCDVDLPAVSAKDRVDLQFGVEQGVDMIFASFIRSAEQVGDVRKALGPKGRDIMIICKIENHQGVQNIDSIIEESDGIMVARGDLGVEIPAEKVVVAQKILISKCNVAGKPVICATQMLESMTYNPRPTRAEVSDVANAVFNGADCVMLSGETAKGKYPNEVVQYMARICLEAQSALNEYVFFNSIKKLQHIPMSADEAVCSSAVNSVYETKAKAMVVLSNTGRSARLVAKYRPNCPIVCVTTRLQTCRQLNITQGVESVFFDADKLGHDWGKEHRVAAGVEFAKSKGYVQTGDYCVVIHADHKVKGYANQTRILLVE
Guanine nucleotide-binding protein G(i) subunit alpha-1 (Homo sapiens), sequence (P63096 whole entry, looked up): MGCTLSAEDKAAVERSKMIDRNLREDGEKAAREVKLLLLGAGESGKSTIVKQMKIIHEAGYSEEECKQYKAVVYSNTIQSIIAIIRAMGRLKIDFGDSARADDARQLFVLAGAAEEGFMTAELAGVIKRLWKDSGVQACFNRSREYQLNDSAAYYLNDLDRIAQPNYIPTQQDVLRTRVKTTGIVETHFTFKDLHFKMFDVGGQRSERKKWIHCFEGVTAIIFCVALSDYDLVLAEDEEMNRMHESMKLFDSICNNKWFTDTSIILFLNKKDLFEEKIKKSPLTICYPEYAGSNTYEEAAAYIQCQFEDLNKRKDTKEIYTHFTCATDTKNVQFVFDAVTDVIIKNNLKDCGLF
Cytochrome P450 1A2 (Homo sapiens), sequence (P05177 whole entry, looked up): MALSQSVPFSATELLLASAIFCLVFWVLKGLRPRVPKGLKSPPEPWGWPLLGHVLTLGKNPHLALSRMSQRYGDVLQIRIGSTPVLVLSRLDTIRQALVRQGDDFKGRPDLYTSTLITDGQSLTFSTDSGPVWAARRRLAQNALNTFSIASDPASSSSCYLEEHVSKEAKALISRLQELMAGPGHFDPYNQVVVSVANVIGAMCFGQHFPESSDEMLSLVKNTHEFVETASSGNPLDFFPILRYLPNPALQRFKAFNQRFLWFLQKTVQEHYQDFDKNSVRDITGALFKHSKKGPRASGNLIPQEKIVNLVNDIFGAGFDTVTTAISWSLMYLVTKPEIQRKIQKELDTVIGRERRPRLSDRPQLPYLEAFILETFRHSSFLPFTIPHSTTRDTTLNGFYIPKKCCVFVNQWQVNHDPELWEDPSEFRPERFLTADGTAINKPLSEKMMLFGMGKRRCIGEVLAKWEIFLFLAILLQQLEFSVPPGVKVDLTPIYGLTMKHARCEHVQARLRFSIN
Cytochrome P450 3A4 (Homo sapiens), sequence (P08684 whole entry, looked up): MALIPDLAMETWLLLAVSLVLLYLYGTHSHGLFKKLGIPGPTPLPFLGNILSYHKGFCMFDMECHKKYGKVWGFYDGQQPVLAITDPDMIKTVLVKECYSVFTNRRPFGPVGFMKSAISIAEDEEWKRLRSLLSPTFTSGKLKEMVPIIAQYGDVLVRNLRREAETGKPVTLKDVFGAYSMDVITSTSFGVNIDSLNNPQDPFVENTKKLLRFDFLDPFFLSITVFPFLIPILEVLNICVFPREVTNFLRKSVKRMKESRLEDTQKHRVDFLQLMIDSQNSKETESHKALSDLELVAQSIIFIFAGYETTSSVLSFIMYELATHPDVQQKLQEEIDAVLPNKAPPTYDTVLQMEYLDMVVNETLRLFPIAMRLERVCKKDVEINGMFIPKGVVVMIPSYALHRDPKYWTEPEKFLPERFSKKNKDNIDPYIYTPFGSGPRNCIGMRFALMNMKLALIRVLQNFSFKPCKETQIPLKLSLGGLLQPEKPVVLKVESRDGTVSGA
Cytochrome P450 2D6 (Homo sapiens), sequence (P10635 whole entry, looked up): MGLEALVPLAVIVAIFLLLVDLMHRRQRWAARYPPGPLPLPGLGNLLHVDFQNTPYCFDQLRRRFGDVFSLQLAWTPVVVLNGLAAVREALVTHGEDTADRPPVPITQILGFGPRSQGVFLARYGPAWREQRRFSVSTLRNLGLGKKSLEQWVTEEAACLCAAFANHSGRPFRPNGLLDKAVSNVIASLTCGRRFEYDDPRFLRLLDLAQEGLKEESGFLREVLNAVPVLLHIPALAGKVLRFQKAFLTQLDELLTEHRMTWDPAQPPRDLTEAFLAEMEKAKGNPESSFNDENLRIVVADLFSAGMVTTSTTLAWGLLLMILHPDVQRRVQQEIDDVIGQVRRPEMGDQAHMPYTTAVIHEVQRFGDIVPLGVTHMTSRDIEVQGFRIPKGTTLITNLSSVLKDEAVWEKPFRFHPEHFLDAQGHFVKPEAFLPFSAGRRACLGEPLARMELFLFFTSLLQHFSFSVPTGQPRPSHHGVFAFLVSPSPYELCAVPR
Glucocorticoid receptor (Homo sapiens), sequence (P04150 whole entry, looked up, the tested form may be a part): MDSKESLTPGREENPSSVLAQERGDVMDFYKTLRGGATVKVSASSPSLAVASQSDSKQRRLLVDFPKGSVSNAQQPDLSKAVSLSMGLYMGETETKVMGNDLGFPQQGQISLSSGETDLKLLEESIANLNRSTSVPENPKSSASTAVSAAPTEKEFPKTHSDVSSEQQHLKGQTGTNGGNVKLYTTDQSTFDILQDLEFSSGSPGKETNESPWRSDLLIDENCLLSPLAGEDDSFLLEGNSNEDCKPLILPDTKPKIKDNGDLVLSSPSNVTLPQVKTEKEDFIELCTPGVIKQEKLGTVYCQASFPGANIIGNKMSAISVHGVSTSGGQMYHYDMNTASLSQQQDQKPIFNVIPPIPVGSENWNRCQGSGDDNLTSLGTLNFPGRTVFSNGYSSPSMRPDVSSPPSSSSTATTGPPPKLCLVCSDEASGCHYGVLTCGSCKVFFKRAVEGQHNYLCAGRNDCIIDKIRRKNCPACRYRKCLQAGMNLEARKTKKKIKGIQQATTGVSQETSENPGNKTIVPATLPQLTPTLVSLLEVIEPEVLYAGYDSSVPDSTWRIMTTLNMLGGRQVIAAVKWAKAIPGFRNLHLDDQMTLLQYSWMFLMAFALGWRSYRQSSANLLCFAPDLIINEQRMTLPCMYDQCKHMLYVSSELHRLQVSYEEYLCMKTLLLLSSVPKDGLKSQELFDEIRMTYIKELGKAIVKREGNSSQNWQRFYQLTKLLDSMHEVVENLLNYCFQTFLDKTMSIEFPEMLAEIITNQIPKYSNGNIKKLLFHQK
Pyruvate kinase PKM (Homo sapiens), sequence (P14618 whole entry, looked up): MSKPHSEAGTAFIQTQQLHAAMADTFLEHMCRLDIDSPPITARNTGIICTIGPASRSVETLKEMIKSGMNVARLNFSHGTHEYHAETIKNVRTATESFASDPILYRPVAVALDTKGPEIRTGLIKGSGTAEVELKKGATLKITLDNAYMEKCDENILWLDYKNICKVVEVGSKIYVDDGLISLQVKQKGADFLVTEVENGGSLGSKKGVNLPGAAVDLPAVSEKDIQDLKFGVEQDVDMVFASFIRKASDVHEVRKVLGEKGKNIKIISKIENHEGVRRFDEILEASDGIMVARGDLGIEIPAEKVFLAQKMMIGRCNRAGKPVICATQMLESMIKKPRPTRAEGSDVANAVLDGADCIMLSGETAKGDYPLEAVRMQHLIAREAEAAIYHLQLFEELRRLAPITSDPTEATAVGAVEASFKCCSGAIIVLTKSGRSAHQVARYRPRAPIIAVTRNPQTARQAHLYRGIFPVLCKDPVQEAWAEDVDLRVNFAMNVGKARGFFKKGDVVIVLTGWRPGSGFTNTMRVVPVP
Alpha-galactosidase A (Homo sapiens), sequence (P06280 whole entry, looked up): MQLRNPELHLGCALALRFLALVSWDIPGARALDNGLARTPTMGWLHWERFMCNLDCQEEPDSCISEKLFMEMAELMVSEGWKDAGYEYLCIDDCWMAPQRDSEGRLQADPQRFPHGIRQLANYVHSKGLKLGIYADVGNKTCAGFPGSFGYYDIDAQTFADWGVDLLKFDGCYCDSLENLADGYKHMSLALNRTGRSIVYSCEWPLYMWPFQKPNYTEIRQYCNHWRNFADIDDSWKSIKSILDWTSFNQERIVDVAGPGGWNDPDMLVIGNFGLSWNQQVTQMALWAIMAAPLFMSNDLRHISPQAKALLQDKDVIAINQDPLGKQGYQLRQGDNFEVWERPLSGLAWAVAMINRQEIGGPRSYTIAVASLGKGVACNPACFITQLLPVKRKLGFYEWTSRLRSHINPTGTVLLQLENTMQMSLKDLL

| SMILES | activity change, negative = inhibition [1] | Potency [2] | activity change, negative = inhibition [3] | activity, negative = inhibition [4] | Potency [5] | Potency [6] | Potency [7] | Potency [8] | Potency [9] | Potency [10] | outcome [11] | Potency [12] | outcome [13] | Potency [14] | outcome [15] | outcome [16] | outcome [17] | Potency [18] | Potency [19] | Potency [20] |
| --- | --- | --- | --- | --- | --- | --- | --- | --- | --- | --- | --- | --- | --- | --- | --- | --- | --- | --- | --- | --- |
| CC(=O)OCC(=O)[C@@]1(O)CC[C@@H]2[C@@H]3CCC4=CC(=O)CC[C@@]4(C)[C@H]3C(=O)C[C@]21C | 4.78% [at 38 µM] | inactive | 5.8% [at 38 µM] | -12.6% [at 38 µM] | > 46 µM | inactive | inactive | inactive | inactive |  |  |  |  |  |  |  |  |  |  |  |
| NC(N)=NCCSSCCN=C(N)N | -8.04% [at 38 µM] | inactive | -8.54% [at 38 µM] | -24.3% [at 38 µM] | > 46 µM |  | inactive | inactive | inactive | > 46 µM |  |  |  |  |  |  |  |  |  |  |
| Nc1ccc(CCNc2ncnc3c2ncn3[C@@H]2O[C@@H](CO)[C@H](O)[C@@H]2O)cc1 | -2.21% [at 38 µM] | inactive | 3.61% [at 38 µM] | 17.4% [at 38 µM] | > 46 µM |  | inactive |  |  | > 46 µM | inactive | inactive | inactive | inactive | inactive | inactive | inactive | inactive |  |  |
| CC[C@@H]1CN2CCc3cc(OC)c(OC)cc3[C@H]2C[C@@H]1C[C@@H]1NCCc2cc(OC)c(OC)cc21 | -110% [at 38 µM] (active) | inactive | -112% [at 38 µM] (active) | -52.6% [at 38 µM] (active) | > 46 µM |  |  |  |  | > 46 µM |  |  |  |  | inactive | inactive | inactive | inactive | inactive |  |
| O=C(O)NCc1ccccc1 (tested in a mixture with another compound) | 4.23% | 3.16 µM (active) | -18.9% | 1.18% | > 9.22 µM | inactive |  | 3.98 µM (active) |  | > 46 µM |  |  |  |  |  |  |  |  |  |  |
| CC(C)[C@H]1C(=O)C(C(N)=O)=C(O)[C@]2(O)C(=O)C3=C(O)c4c(O)ccc(N(C)C)c4C[C@H]3C[C@@H]12 | 0.478% [at 38 µM] | inactive | 8.64% [at 38 µM] | 1.38% [at 38 µM] | > 46 µM |  | inactive |  |  | > 46 µM | inactive |  |  | inactive | inactive | inactive | inactive | inactive | inactive | inactive |
| C=C[C@@]1(C)CC(=O)[C@@]2(O)[C@@]3(C)[C@H](O)CCC(C)(C)[C@@H]3[C@H](O)[C@H](OC(C)=O)[C@]2(C)O1 | -15.8% [at 38 µM] | inactive | 5.97% [at 38 µM] | 9.83% [at 38 µM] | > 46 µM |  |  | inactive |  | > 46 µM | inactive | inactive | inactive | inactive | inactive | inactive | inactive | inactive | inactive |  |
| CCNc1ncc2nc(CCc3ccccc3)c(=O)n(C)c2n1 | -11.6% | 2.51 µM (active) | -7.02% | -0.83% | > 46 µM | inactive |  | 1.58 µM (active) | 2.51 µM (active) | > 9.22 µM |  | inactive |  |  |  |  |  |  |  |  |
| CCCCC[C@H](CC(=O)NO)C(=O)N[C@@H](C(=O)N1CCC[C@H]1CO)C(C)C | 26.8% [at 38 µM] | inactive | 6.72% [at 38 µM] | 7.77% [at 38 µM] | > 46 µM |  | inactive |  | inactive | > 46 µM | inactive | inactive |  | inactive | inactive | inactive | inactive | inactive | inactive |  |
| CCCCCCCCCCCCC/C=C\[C@H](O)[C@H](N)CO | 27.4% [at 38 µM] | 31.6 µM (active) | 1.11% [at 38 µM] | -6.68% [at 38 µM] | > 46 µM |  | inactive |  | inactive | > 46 µM |  |  |  |  |  |  |  |  |  |  |
| CSc1nc(N)c2ncn([C@@H]3O[C@@H](COP(=O)(O)OP(=O)(O)O)[C@@H](O)[C@H]3O)c2n1 | 22.9% [at 38 µM] | inactive | 6.32% [at 38 µM] | 5.34% [at 38 µM] | > 46 µM |  | inactive |  |  | > 46 µM | inactive |  | inactive |  | inactive | inactive | inactive | inactive | inactive | inactive |
| O=S(=O)(O)c1cc(N=Nc2cccc3ccccc23)c(O)c2ncccc12 | -3.71% | 0.631 µM (active) | 8.38% | 0.477% | > 9.22 µM |  | inactive |  |  | > 46 µM |  |  |  |  |  |  |  |  |  |  |
